Screening results (PubChem BioAssay)
An excerpt weighted towards active compounds, which were near 18% of everything screened.
IL1B secr inh: inhibitors of inflammasome signaling (IL-1 beta secretion); THP-1 LPS/ATP IL-1B secretion, AlphaLISA, 16 h; hits give low values; 360,000 compounds, 4.7% hits; activity change, % at 57.5 µM; in the data active = activity change below about -50%; inconclusive = mostly about -30% to -49%; note: % is set by controls: 0 for no effect and ±100 for the full control effect
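Secreted IL-1B measured by AlphaLISA bead assay after 16 h compound exposure of THP-1 cells; compounds (final up to 57.5 uM) added 1 h before LPS (250 ng/mL) and ATP (1.25 mM) stimulation; lower signal means less secretion.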
TGFb inhibitor: TGF-b pathway inhibition; Potency, µM (titrated, usually from 46.1 µM), without a hit: at the top dose activity, negative = inhibition, actives largely listed as inhibitors; AID 588855; 410,000 compounds, 1.2% hits; HepG2 CAGA-GFP TGF-b/SMAD3 reporter, GFP fluorescence, 18 h; TGF-beta stimulated, 500 pg/mL final; note: potency is the fitted concentration of half-maximal effect; % is set by controls: 0 for no effect and ±100 for the full control effect; nearly all actives have a fitted effect of over 65% in size
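Cell-based qHTS in HEPG2 carrying a CAGA-GFP Smad reporter; compounds added before 500 pg/mL final TGF-beta, 18 h incubation at 37 degrees C, GFP fluorescence quantified per cell by imaging cytometry.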
TDP1 cell CPT: DT40-hTDP1 cell growth loss with CPT; Potency, µM (series often up to 46.2 µM), for the others: at the highest dose activity change, negative = growth inhibition, actives largely listed as inhibitors; 420,000 compounds, 12% hits; chicken DT40 Tdp1-/-;hTDP1 cells + 20 nM CPT, ATP luminescence, 48 h; note: potency is the fitted concentration of half-maximal effect; % is set by controls: 0 for no effect and ±100 for the full control effect; nearly all actives have a fitted effect of over 55% in size
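Cell growth measured by CellTiter-Glo luminescence after a minimum 48 h, 37 C compound exposure with 20 nM CPT in Tdp1-knockout DT40 cells stably expressing hTDP1, seeded 400/well; qHTS titration format.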
TDP1 cell noCPT: qHTS for Inhibitors of human tyrosyl-DNA phosphodiesterase 1 (TDP1): qHTS in cells in absence of CPT; DT40 Tdp1-/- hTDP1 cells, no CPT, ATP luminescence, 48 h; Potency, µM (series often up to 46.2 µM), for the others: at the top dose activity change, negative = growth inhibition, most hits filed as inhibitors; 420,000 compounds, 15% hits; AID 686978, 2013; note: potency is the fitted concentration of half-maximal effect; % is set by controls: 0 for no effect and ±100 for the full control effect; nearly all actives have a fitted effect of over 55% in size
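Seeded 400 DT40-hTDP1 cells/well (vehicle DMSO, no 20 nM CPT); pinned compounds; ≥48 hr at 37 °C; CellTiter-Glo luminescence as viability measure.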
HepG2 tox: kills HepG2 cells in TGF-b inhibitor counter-screen; HepG2 CAGA-GFP viability, ATP luminescence, 18 h; 410,000 compounds, 0.76% hits; Potency, µM (highest dose often 46.1 µM), without a hit: at the highest dose activity change, negative = cytotoxicity, most hits filed as cytotoxic; note: potency is the fitted concentration of half-maximal effect
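CellTiter-Glo luminescence gave cytotoxicity after 18 hours at 37 degrees C. The cells were HepG2 CAGA-GFP in 1% FBS DMEM, stimulated with 500 pg/mL TGF-beta after compound addition. %Activity was normalised to no-cell wells (complete cell-killing) and DMSO (no toxicity), and curves were fitted and classified.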
TDP1 block: inhibitors of human tyrosyl-DNA phosphodiesterase TDP1. Potency, µM (top dose mostly 130 µM), for the others: at the top dose activity change, negative = inhibition, usual class: inhibitors. 350,000 compounds, 0.28% hits. recombinant TDP1, AlphaScreen DNA substrate cleavage; note: potency is the fitted concentration of half-maximal effect; % is set by controls: 0 for no effect and ±100 for the full control effect; nearly all actives have a fitted effect of over 40% in size
Target sequence (Q9NUW8 whole entry, looked up): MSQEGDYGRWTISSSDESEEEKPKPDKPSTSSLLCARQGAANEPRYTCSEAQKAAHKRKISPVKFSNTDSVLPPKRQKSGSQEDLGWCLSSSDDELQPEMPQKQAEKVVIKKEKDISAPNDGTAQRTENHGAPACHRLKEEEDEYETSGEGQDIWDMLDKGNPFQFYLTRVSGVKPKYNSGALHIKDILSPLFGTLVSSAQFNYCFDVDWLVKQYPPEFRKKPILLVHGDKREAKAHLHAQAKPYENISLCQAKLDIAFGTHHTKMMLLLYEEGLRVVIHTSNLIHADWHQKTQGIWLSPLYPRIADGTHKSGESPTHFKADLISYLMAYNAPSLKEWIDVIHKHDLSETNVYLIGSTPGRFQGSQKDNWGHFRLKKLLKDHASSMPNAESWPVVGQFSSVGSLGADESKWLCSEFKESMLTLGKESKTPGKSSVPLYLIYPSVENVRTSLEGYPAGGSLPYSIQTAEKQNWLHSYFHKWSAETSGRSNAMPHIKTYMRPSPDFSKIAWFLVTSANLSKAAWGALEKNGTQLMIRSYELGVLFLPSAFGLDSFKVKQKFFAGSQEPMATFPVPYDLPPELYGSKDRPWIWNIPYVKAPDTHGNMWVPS
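Here, a 5' biotin and 3' phosphotyrosine-FITC DNA oligonucleotide reports Tdp1 activity: intact substrate bridges AlphaScreen beads, while cleavage leaves a 3' phosphate and drops signal. All incubations at room temperature.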
Starred values were filed as active, the others as inactive; ? = inconclusive; · = no result given; [ ] = dose if it differs, or a comment. Unless noted, calls come from the whole dose curve; as a rule, active = well fitted curve in the direction sought with a large enough effect; inconclusive = small, poorly fitted or top-dose-only effect, or another doubt; inactive = no such curve, though single readings can be large; an effect the other way counts as inactive or inconclusive.

SMILES	IL1B secr inh	TGFb inhibitor	TDP1 cell CPT	TDP1 cell noCPT	HepG2 tox	TDP1 block
CCN(CC)C(=O)Cn1cc(SCC(=O)Nc2cc(OC)ccc2OC)c2ccccc21	·	0%	?	?	-6%	5%
CC(=O)OCON[N+]([O-])=NC1CCCCC1	·	-7%	·	·	-6%	12%
COc1ccc(-c2nc(SC(C)C(=O)Nc3ccc(NC(C)=O)cc3)n[nH]2)cc1 (configuration not stated)	-4	-7%	1%	-19%	-17%	·
FC(F)(F)c1cnc(NNC(=S)Nc2cccnc2)c(Cl)c1	41	?	?	21µM*	0%	8%
OCc1ccnc2oc3ccccc3c12	0	13%	4%	2%	2%	·
CCN(CC)c1ccc(NC(=O)C2CCCN(S(=O)(=O)c3cccnc3)C2)c(C)c1 (configuration not stated)	39	0%	15µM*	10µM*	-18%	-3%
Cc1ccc2[nH]c(=O)c(CNS(=O)(=O)c3ccccc3)c(-c3ccccc3)c2c1	-10	-8%	?	18µM*	-6%	2%
CCOc1ccc(-c2ccc(SCc3ccccn3)nn2)cc1	-12	-21%	?	23µM*	-28%	6%
O=C(CC1Sc2ccccc2NC1=O)NNc1ccc(Cl)cc1Cl (configuration not stated)	-58*	-22%	?	?	-4%	·
COc1ccc(Nc2ncnc3c2cnn3-c2cccc(C)c2)cc1OC	-17	7%	?	-13%	4%	·
COc1ccc(/C=C/C(=O)c2ccc(O)cc2O)cc1	·	·	?	?	·	3%[56.1 µM]
O=C1CCc2cc(S(=O)(=O)Nc3ccccc3-c3ccccc3)ccc2N1	·	·	·	·	·	2%
CS(=O)(=O)Nc1cccc(-c2nc(Nc3ccc(F)cc3)c3ccccc3n2)c1	·	·	5.8µM*	4.1µM*	·	-13%[56.1 µM]
CCOC(=O)[C@]12CCC=C1N(Cc1ccco1)C(=O)[C@H](CC(=O)NCCCCc1ccccc1)C2	-17	·	?	?	·	·
CC(Oc1ccc(Br)cc1)C(=O)Nc1cc(Cl)ccc1N1CCN(C)CC1 (configuration not stated)	-86*	?	?	?	-30%	·
CCOC(=O)c1c(NC(=O)COC(=O)c2c(C)noc2C)sc2c1CCC2	6	3%	-28%	-15%	7%	5%
CC[N+]1(C)CCC(=C2c3ccccc3CC(=O)c3sccc32)CC1 (configuration not stated)	-9	1%	-19%	-16%	6%	4%
COc1ccc(S(=O)(=O)N(C)c2nc3ccccc3n3c(CC(C)C)nnc23)cc1	21	3%	26µM*	21µM*	3%	2%
CCOC(=O)c1c(-c2ccccc2)csc1NC(=O)CSc1nnnn1C	-8	13%	18µM*	?	-32%	0%
Cc1noc(C)c1C(=O)N1CCC2(CC1)CN(c1cccc(-c3ccccc3)c1)C2	·	·	?	21µM*	·	·
COc1ccc(NC(=O)CCC(=O)c2ccc(F)cc2)cc1	16	-1%	24%	?	0%	·
Cn1c(=O)n(C)c2cc(N3CCCCC3)c(NC(=O)c3ccc(Cl)cc3)cc21	·	22%	-3%	-6%	-4%	2%
O=C(Nc1ccc2oc(-c3ccccc3)nc2c1)c1cccs1	-19	-12%	?	?	-10%	0%[56.1 µM]
Cc1ccc2c(c1)c1c(c(=O)n(-c3ccccc3C)c(=O)n1Cc1ccccc1F)n2C	·	10%	15µM*	5.8µM*	-6%	0%
COc1ccc(Cl)cc1NC(=O)CSc1ccc2nnc(CCNS(=O)(=O)c3ccccc3)n2n1	·	0%	18µM*	?	-4%	8%
SMILES	IL1B secr inh	TGFb inhibitor	TDP1 cell CPT	TDP1 cell noCPT	HepG2 tox	TDP1 block
COc1cc(C)nc(N(Cc2ccccc2)S(=O)(=O)c2ccc(C)cc2)n1	?	?	?	18µM*	-27%	·
COc1ccc2c(c1)O[C@@H](c1cccc(C(F)(F)F)c1)[C@H](OC(=O)N[C@H](C)C1CCCCC1)C2=O	·	·	·	·	·	5%
O=C(O)[C@@H]1CCCNC1	·	·	·	·	·	9%[21 µM]
Cc1cc(C)cc(-n2c(SCC(=O)Nc3cccc(S(=O)(=O)NC4=NCCCCC4)c3)nc3ccccc3c2=O)c1	-21	0%	18µM*	?	-6%	3%
Cc1ccc(NC(=O)c2nc[nH]c2C(=O)N[C@H](C)c2ccccc2)cc1	?	?	23µM*	?	-64%	2%
CCC1(C)CC2(CCCN(CCC(=O)c3ccccc3)C2)CCO1 (configuration not stated)	1	?	3.7µM*	3.3µM*	-55%	5%
O=C(Nc1nccs1)c1cn(-c2ccccc2)nc1-c1ccncc1	-17	-26%	-10%	-23%	-26%	79µM*
COc1ccc(-c2noc(N3CCC(C(=O)NCc4ccccc4Cl)CC3)n2)cc1	-2	-3%	16µM*	26µM*	-11%	·
CNC(=O)c1cc(S(=O)(=O)NCc2ccncc2)ccc1OC	-16	-1%	-26%	-27%	-11%	3%
Cc1cccc(CCN(Cc2cc3cccc(C)c3[nH]c2=O)C(=O)N2CCOCC2)c1	-7	0%	?	-25%	-6%	7%
COc1ccc([C@H]2CC(=O)C=C(c3ccc(SC)cc3)C2)cc1	-13	8%	?	-27%	-1%	0%
